Assay results published in PubChem BioAssay.
Unmarked numbers belong to inactive results. For some assays here: Entries with a potency or affinity are not part of this list. Active and inactive are the calls of the source. Unless noted, no rule for the calls is given here.

Experiments:
[1] = antimalarial activity against Dd2 strain (AID 2302;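 active = growth inhibition above 50% at the single 2 µM test dose, taken to imply half-maximal potency below 2 µM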;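 also: 0% = DMSO untreated growth and 100% = chloroquine plus artemisinin killed control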); conditions: P. falciparum Dd2 in RBCs, LDH growth readout, 72 h; at 2 µM; active compounds read high
[2] = HepG2 cytotoxicity, primary screen, cytotoxicity control for P. falciparum antimalarial project, cell-based, ATP luminescence (AID 2303;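 active = inhibition above 50%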;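 also: 0% = DMSO wells and 100% = digitonin-killed cells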); conditions: HepG2 viability, 24-48 h, at 10 µM, active compounds read high
[3] = target: L-lactate dehydrogenase (Plasmodium falciparum (isolate CDC / Honduras)) (UniProt Q27743); assay: PfLDH activity inhibition – cell lysate, 3D7 strain, counter-screen for P. falciparum growth inhibition project (AID 2304);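 also: 0% = vehicle and 100% = reference inhibitor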; conditions: P. falciparum 3D7 crude extract, LDH APAD/NBT absorbance; at 2 µM; active compounds read high
[4] = inhibition of 3D7 malaria parasite growth – strain 3D7 (AID 2306);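 also: 0% = DMSO wells and 100% = chloroquine plus artemisinin control wells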; conditions: P. falciparum 3D7 erythrocytic growth, LDH absorbance, 72 h; at 2 µM; active compounds read high
[5] = target: Calcium-dependent protein kinase 1 (Plasmodium falciparum (isolate 3D7)) (UniProt P62344); assay: PfCDPK1 kinase inhibitors, biochemical, TCAMS library (AID 1159585; cut-off not given, nearly all actives have IC50 up to about 0.98 µM;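 also: inhibitors leave more ATP so luminescence rises with inhibition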); conditions: recombinant PfCDPK1, Kinase-Glo ATP depletion luminescence
[6] = target: Plasmodium falciparum protein kinase 6 (PK6, PF3D7_1337100) (UniProt Q8IDW1); assay: PfPK6 kinase inhibitors, biochemical, TCAMS library (AID 1159586); conditions: recombinant PfPK6, Kinase-Glo ATP depletion luminescence
[7] = target: Protein kinase 7 (PK7), Plasmodium falciparum 3D7 (PF3D7_0213400) (UniProt Q7YTF7); assay: inhibition of Plasmodium PK7 catalytic activity – biochemical, TCAMS antimalarial set, Kinase-Glo luminescence (AID 1159587); conditions: recombinant PfPK7, Kinase-Glo ATP depletion luminescence
[8] = target: Calcium-dependent protein kinase 4 (Plasmodium falciparum (isolate 3D7)) (UniProt Q8IBS5); assay: PfCDPK4 kinase inhibitors, biochemical, TCAMS library (AID 1159588; cut-off not given, nearly all actives have IC50 up to about 0.91 µM); conditions: recombinant PfCDPK4, Kinase-Glo ATP depletion luminescence
Sequence of Calcium-dependent protein kinase 4 (Plasmodium falciparum (isolate 3D7)) (Q8IBS5 whole entry, looked up): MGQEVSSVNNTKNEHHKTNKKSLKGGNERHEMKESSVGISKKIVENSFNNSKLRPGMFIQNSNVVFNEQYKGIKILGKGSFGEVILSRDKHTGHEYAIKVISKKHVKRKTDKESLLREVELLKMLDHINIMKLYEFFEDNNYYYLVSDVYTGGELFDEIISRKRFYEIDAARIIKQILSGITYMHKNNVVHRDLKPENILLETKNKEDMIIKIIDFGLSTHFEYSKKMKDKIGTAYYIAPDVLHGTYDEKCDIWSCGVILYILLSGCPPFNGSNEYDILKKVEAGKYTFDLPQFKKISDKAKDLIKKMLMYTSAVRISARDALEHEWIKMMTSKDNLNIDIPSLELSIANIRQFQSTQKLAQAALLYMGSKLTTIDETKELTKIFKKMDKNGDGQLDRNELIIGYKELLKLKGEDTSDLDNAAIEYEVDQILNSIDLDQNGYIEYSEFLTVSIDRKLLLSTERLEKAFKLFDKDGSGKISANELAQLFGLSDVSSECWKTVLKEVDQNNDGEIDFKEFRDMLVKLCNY

Sequence of Plasmodium falciparum protein kinase 6 (PK6, PF3D7_1337100) (Q8IDW1 1-305): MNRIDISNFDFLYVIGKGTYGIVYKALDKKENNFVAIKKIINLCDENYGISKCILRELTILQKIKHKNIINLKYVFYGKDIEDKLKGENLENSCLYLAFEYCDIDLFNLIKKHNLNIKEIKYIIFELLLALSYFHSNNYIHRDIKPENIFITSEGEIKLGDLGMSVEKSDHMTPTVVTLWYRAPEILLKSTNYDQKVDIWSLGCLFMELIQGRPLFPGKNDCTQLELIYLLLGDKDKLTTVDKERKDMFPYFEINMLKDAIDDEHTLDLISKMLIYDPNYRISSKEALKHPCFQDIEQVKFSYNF
Sequence of Protein kinase 7 (PK7), Plasmodium falciparum 3D7 (PF3D7_0213400) (Q7YTF7 1-343): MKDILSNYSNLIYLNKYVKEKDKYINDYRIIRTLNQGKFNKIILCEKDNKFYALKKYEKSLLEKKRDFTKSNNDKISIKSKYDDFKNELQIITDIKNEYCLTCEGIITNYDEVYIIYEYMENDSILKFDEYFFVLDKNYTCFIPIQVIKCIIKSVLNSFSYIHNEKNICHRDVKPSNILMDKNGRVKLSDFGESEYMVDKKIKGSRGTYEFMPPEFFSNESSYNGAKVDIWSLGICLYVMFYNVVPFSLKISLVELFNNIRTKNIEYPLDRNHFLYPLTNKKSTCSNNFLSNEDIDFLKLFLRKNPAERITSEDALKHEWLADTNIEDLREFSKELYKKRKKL
Sequence of L-lactate dehydrogenase (Plasmodium falciparum (isolate CDC / Honduras)) (Q27743 whole entry, looked up): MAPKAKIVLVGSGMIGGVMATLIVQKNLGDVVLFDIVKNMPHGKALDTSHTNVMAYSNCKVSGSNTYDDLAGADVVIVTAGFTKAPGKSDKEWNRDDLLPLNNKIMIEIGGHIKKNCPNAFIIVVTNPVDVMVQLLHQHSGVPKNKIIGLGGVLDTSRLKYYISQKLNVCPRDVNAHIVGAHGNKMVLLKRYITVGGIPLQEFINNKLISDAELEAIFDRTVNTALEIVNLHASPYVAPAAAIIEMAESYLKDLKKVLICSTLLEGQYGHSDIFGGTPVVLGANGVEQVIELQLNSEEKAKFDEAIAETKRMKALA
Sequence of Calcium-dependent protein kinase 1 (Plasmodium falciparum (isolate 3D7)) (P62344 whole entry, looked up): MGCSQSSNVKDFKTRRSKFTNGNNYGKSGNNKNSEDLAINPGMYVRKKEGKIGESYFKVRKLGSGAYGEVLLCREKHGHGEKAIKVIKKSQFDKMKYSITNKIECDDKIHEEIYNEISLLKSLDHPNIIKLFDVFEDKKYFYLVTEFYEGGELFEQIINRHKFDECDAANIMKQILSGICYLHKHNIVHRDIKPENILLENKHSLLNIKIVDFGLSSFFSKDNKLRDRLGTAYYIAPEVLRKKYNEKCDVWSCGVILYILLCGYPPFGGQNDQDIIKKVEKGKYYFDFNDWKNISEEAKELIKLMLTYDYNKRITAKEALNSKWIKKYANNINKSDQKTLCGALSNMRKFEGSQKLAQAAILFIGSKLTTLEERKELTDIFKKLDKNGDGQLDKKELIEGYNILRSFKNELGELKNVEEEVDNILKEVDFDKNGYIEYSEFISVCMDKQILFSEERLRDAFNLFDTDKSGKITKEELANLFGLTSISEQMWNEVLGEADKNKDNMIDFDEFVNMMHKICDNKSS

Row | SMILES | growth inhibition [1] | inhibition [2] | inhibition [3] [%] | growth inhibition [4] | outcome [5] | outcome [6] | outcome [7] | outcome [8]
1 | COc1ccccc1N1CCN(c2cccc3c2nc(-c2cncc(C#N)c2)n3CCNCc2ccccc2)CC1 | 81% (active) | -8% | 3 | 101% (active) | inactive | inactive | inactive | inactive
2 | CC(=O)c1ccc2c(c1)[C@H](NC(=O)c1cccc(Cl)c1Cl)[C@@H](CO)C(C)(C)O2 | 44% | 5% | 4 | 99% (active) | inactive | inactive | inactive | inactive
3 | CCC(C)c1ccc(NC(=O)c2ccc(S(=O)(=O)Nc3ccc(OC)c(N4CCN(CC5CC5)CC4)c3)cc2)cc1 (stereo not given) | 17% | 24% | -2 | 94% (active) | inactive | inactive | inactive | inactive
4 | Cc1cc(NN=Cc2cccc([N+](=O)[O-])c2)c2cc(F)ccc2n1 | 99% (active) | 3% | -5 | 102% (active) | inactive | inactive | inactive | inactive
5 | FC(F)(F)c1ccc2nc(-c3ccc(-c4ccc(CN5CCN(c6cnccn6)CC5)cc4)cc3)[nH]c2c1 | 50% (active) | 21% | -7 | 99% (active) | inactive | inactive | inactive | inactive
6 | CCOc1cc(C(C)C)ccc1N1CCN(CCCCNC(=O)c2ccc(NC(=O)c3ccc(Cl)cc3)cc2)CC1 | 97% (active) | 28% | 4 | 101% (active) | inactive | inactive | inactive | inactive
7 | CC1SC(=S)NC1C(=O)O (stereo not given) | -1% | 3% | 0 | 94% (active) | inactive | inactive | inactive | inactive
8 | Clc1ccc(Nc2nc3ccc(Cl)cc3nc2Nc2ccc(Cl)cc2)cc1 | 99% (active) | 79% (active) | 3 | 99% (active) | inactive | inactive | inactive | inactive
9 | O=C(Nc1cccc(C(F)(F)F)c1)N1CCOC(CCN2CCC(c3ccccc3)CC2)(c2ccc(Cl)c(Cl)c2)C1 (stereo not given) | 69% (active) | 15% | 8 | 87% (active) | inactive | inactive | inactive | inactive
10 | Cc1cc(C2CCN(CCCCNC(=O)c3ccc(-c4ccc(C(F)(F)F)cc4)cc3)CC2)c(C)cc1OCCO | 3% | 31% | 2 | 99% (active) | inactive | inactive | inactive | inactive
11 | Cc1ccc(OCC2CCN(c3ncc(C(=O)NC4CC4)cc3Cl)CC2)cc1 | 72% (active) | 2% | 0 | 88% (active) | inactive | inactive | inactive | inactive
12 | COc1ccc2nccc([C@@H](O)CN3CCC(NCC(=O)Nc4cc(F)cc(F)c4)CC3)c2n1 | 28% | 18% | -8 | 89% (active) | inactive | inactive | inactive | inactive
13 | O=C(CCCCCNC(=O)c1ccc(O)c(-c2ccc(Cl)c(Cl)c2)c1)NC1CCCCCC1 | 3% | -4% | 2 | 92% (active) | inactive | inactive | inactive | inactive
14 | O=C(Nc1ccc(Cl)cc1)c1cccc(S(=O)(=O)NC2CCN(CC3CCCCC3)C2)c1 (stereo not given) | 41% | 80% (active) | -2 | 90% (active) | inactive | inactive | inactive | inactive
15 | CN(CCCCCNC(=O)/C=C/c1ccc(Cl)c(Cl)c1)CCc1c[nH]c2ccccc12 | 18% | 40% | 2 | 91% (active) | inactive | inactive | inactive | inactive
16 | OCCN1CCN(c2nc(Nc3cccc(F)c3)c3cnn(-c4ccccc4)c3n2)CC1 | 76% (active) | 89% (active) | -2 | 100% (active) | inactive | inactive | inactive | inactive
17 | CC(=O)Nc1ccc(CN(Cc2cccc(OC(C)(C)C)c2)Cc2ccc3c(c2)OCCO3)cc1 | 96% (active) | -10% | 8 | 95% (active) | inactive | inactive | inactive | inactive
18 | Nc1nc2cccc3ccc4cccc1c4c32 | 69% (active) | 26% | -1 | 101% (active) | inactive | inactive | inactive | inactive
19 | COc1cc(NC(=O)c2cc([N+](=O)[O-])ccc2NC(=O)CNC2CCCCC2C)cc(OC)c1 (stereo not given) | 78% (active) | -2% | 3 | 87% (active) | inactive | inactive | inactive | inactive
20 | CCCCNCc1ccc(-c2nc(CN(CCCN3CCN(C)CC3)C(=O)Nc3cccc(Cl)c3)cs2)cc1 | 73% (active) | 35% | 4 | 99% (active) | inactive | inactive | inactive | inactive

Row | SMILES | growth inhibition [1] | inhibition [2] | inhibition [3] [%] | growth inhibition [4] | outcome [5] | outcome [6] | outcome [7] | outcome [8]
21 | FC(F)(F)c1ccc2nccc(NN=Cc3ccccc3Cl)c2c1 | 83% (active) | -6% | 5 | 101% (active) | inactive | inactive | inactive | inactive
22 | O=C1c2ccc([N+](=O)[O-])cc2C(=O)N1c1ccc2[nH]ncc2c1 | -1% | 11% | -1 | 87% (active) | inactive | inactive | inactive | inactive
23 | O=C1CCCN1CCCNCc1ccc(-c2cccc(-c3nc4ccc(F)cc4[nH]3)c2)cc1 | 8% | 12% | -1 | 101% (active) | inactive | inactive | inactive | inactive
24 | O=C(Nc1cccc(OC2CCN(Cc3ccsc3)CC2)c1)c1ccc(C(F)(F)F)cc1 | 5% | 25% | -2 | 98% (active) | inactive | inactive | inactive | inactive
25 | Cc1ccc(C)c2c1[nH]c1ccc(C3=NCCN3)cc12 | -6% | 29% | -3 | 100% (active) | inactive | inactive | inactive | inactive
26 | Cc1[nH]c(C)c(-c2ccc(OCCSc3ccncc3)cc2)c(=O)c1Br | 95% (active) | -6% | -6 | 95% (active) | inactive | inactive | inactive | inactive
27 | CCOc1ccc(C2CCN(CCCCNC(=O)c3ccc(NC(=O)c4ccc(Cl)cc4)cc3)CC2)c(CC)c1 | 64% (active) | 44% | -4 | 100% (active) | inactive | inactive | inactive | inactive
28 | COc1ccc2nccc([C@@H](O)CN3CCC(NCc4cc5cc(Cl)ccc5[nH]4)CC3)c2c1 | 64% (active) | 27% | 5 | 99% (active) | inactive | inactive | inactive | inactive
29 | Cc1ccc2[nH]c3c(NCCCN(C)C)ncnc3c2c1 | -2% | 1% | -4 | 99% (active) | inactive | inactive | inactive | inactive
30 | COc1ccccc1C1CCN(C2CCC(NC(=O)c3ccc4nc(-c5ccc(C)cc5)[nH]c4c3)CC2)CC1 (stereo not given) | 100% (active) | 100% (active) | 4 | 101% (active) | inactive | inactive | inactive | inactive
31 | Cc1cccc(CNc2nc(C)cc(N[C@@H](Cc3ccccc3)C(=O)NCCc3ccccc3)n2)c1 | 85% (active) | 24% | 2 | 99% (active) | inactive | inactive | inactive | inactive
32 | Cc1ccc2nc(C)n(C3CCN(C(=O)Cc4ccccc4C)CC3)c2c1 | 100% (active) | 2% | 1 | 100% (active) | inactive | inactive | inactive | inactive
33 | Cc1cc2c(cc1C(F)(F)F)N(C(=O)Nc1ccc(OCCN(C)C)c(C(F)(F)F)c1)CC2 | 23% | 38% | -2 | 93% (active) | inactive | inactive | inactive | inactive
34 | Cc1ccccc1C1CCN(C2CCC(NC(=O)/C=C/c3c(F)ccc(F)c3F)CC2)CC1 (stereo not given) | 33% | 37% | 1 | 82% (active) | inactive | inactive | inactive | inactive
35 | COc1ccc(-c2ccc(NC(=O)c3ccc(Cl)cc3)cc2)cc1CN1CCCN(C)CC1 | 61% (active) | 27% | 2 | 93% (active) | inactive | inactive | inactive | inactive
36 | Cc1cc(NC(=O)Nc2ccc(Oc3ccccc3)cc2)c2ccccc2n1 | 28% | 2% | 4 | 91% (active) | inactive | inactive | inactive | inactive
37 | Cc1ccc(CN2CCCCC(NC(=O)c3cc4ccccc4s3)C2)cc1 (stereo not given) | 8% | 9% | -1 | 94% (active) | inactive | inactive | inactive | inactive
38 | COc1ccc2nccc(NCC3(O)CCN(CC(O)c4ccc5c(c4)NC(=O)CS5)CC3)c2n1 (stereo not given) | 3% | 3% | 2 | 100% (active) | inactive | inactive | inactive | inactive
39 | O=C(/C=C/c1ccc(C(F)(F)F)cc1)NCCCCCN1CCN(C(=O)Nc2ccc(Cl)cc2)CC1 | -4% | 37% | -8 | 88% (active) | inactive | inactive | inactive | inactive
40 | CNc1ccc(CNCc2ccc(-c3ccc(-c4nc5ccc(F)cc5[nH]4)cc3)cc2)cc1 | 95% (active) | 38% | -5 | 101% (active) | inactive | inactive | inactive | inactive
